Laboratory results as given in PubChem BioAssay AID463173 (ICCB-Longwood Screening Facility, Harvard Medical School, 2010).
Out of some 52,000 compounds screened, about 1,700 (3.3%) were called active. The sample as a whole holds a higher share of actives than the screen did. Values without a mark were called inactive. No stated cut-off is given here; in the data, active means survival mostly below about 52% (no sharp cut-off); inactive means mostly above about 56%.

System: Wild type
Experiment: growth inhibition of S. aureus wild type versus tarO mutant, primary screen, teichoic acid synthesis inhibitors, RN4220, OD600 (AID 463173)
Settings: S. aureus RN4220 wild type/DeltatarO growth, OD600, 18 h, hits give low values, screened at 18.75 µg/mL (by protocol)

Compound | survival
NC(=O)CSc1oc(-c2ccco2)nc1S(=O)(=O)c1ccc(Cl)cc1 | 68%
CCc1nnc2c(N3CCN(c4cc(Cl)ccc4C)CC3)nc3ccccc3n12 | -6% (active)
CCC(C)n1c(=O)c2sccc2n2c(CCCC(=O)Nc3ccc(F)cc3)nnc12 (centres undefined) | 97%
O=C1NC(NS(=O)(=O)c2ccccc2)(C(F)(F)F)C(=O)N1c1ccc(F)cc1 (centres undefined) | 76%
Cc1ccc2sc(N(Cc3cccnc3)C(=O)CCOc3ccccc3)nc2c1C | 63%
Cn1cnc(S(=O)(=O)N2CCC(C(=O)NCc3ccc(Cl)cc3)CC2)c1 | 95%
CCOc1ccc(NC(=O)CSc2nnc3scc(-c4ccccc4)n23)cc1 | 48%
CCOC(=O)c1ccc(N2C(=O)c3n[nH]c(C)c3C2c2cccc(Br)c2)cc1 (centres undefined) | 3% (active)
CC(=O)N1CCc2c(sc3c2c(=O)n(-c2ccccc2C)c(=O)n3CC(=O)Nc2ccccc2)C1 | 69%
O=C(CC(c1cccs1)N1Cc2ccccc2C1=O)Nc1ccc(F)cc1 (centres undefined) | 91%
CCSc1nnc2n(-c3cccc(C)c3)c(=O)c3c4c(sc3n12)CCCC4 | 81%
Cc1ccc(OCCn2c(COc3ccc(Cl)cc3)nc3ccccc32)cc1 | 74%
CCOC(=O)N1CCN(C(=O)CN(c2cccc(Cl)c2)S(=O)(=O)c2ccccc2)CC1 | 63%
CCC(C)n1c(SCC(=O)Nc2ccccc2C(=O)OC)nc2ccsc2c1=O (centres undefined) | -1% (active)
COC(=O)CSc1nc(-c2ccccc2)cc(C(F)(F)F)n1 | 111%
Cc1ccc(-c2nnc(NC3CCCC3)s2)cc1 | 126%
Cc1ccc(Nc2c(-c3ccc(O)cc3)nc3cccc(C)n23)cc1 | 91%
CC(C)CCNC(=O)c1cc2cc(S(=O)(=O)N3CCCCC3)ccc2n1C | 74%
CCCCCn1c(CCCNC(=O)c2cccc(C)c2)nc2ccccc21 | 50%
CCc1nn2c(=O)cc(COC(=O)c3cccc(NC(=O)COc4ccccc4F)c3)nc2s1 | 124%

Compound | survival
CCc1cccc(NC(=O)Cn2c(=O)n(CCc3ccc(OC)c(OC)c3)c(=O)c3ccccc32)c1 | 124%
COc1cccc(-c2nc(CS(=O)(=O)CC(=O)NCc3cccc(Cl)c3)c(C)o2)c1 | 82%
Cc1cccc(NC(=O)N2CCC(CN3CCCCCC3)CC2)c1C | 55%
Cc1ccc(-n2ncc(C(=O)NCc3ccco3)c2C2CCN(C(=O)OC(C)(C)C)CC2)cc1C | 72%
CCOc1ccc(-c2cn3c(n2)sc2cc(C(=O)NCCCc4ccccc4)ccc23)cc1 | 96%
Cc1ccc(O)c(-c2n[nH]c3c2C(c2ccc(F)cc2)N(Cc2ccco2)C3=O)c1 (centres undefined) | 2% (active)
O=C(CSc1n[nH]c(-c2ccccc2)n1)N1CCN(c2ccc(F)cc2)CC1 | 65%
COc1cc(NC(=O)N2CCN(c3cc(-c4noc(C)n4)ccc3C)CC2)cc(OC)c1OC | 14% (active)
CCc1cccc(C)c1NC(=O)CN1C(=O)C2(SCC(=O)N2c2cccc(F)c2)c2ccccc21 (centres undefined) | 136%
Cc1ccn2c(Nc3ccc4c(c3)OCCO4)c(-c3ccc(C)o3)nc2c1 | 75%
COc1ccc(S(=O)(=O)N(CC(=O)Nc2ccccc2Br)Cc2ccccc2)cc1 | 77%
Cc1oc(-c2ccc(C(=O)NCc3ccccc3)cc2)nc1CN1CCc2ccccc21 | 80%
COc1ccc(-c2cnc(C)o2)cc1S(=O)(=O)Nc1ccc(C)c(F)c1 | 60%
CC(C)N(C(=O)c1cc2c(Cl)nc3ccccc3c2s1)C1CCCCC1 | -1% (active)
Cc1cccc(CNC(=O)Cn2c(-c3cccs3)cc3ccccc32)c1 | 135%
COc1cccc(NC(=O)C2CC(=O)N(c3ccc(Br)cc3)C2)c1 (centres undefined) | 63%
COC(=O)c1c(NC(=O)CCCOc2ccc(C)cc2)sc2c1C(C(=O)OC)CC2 (centres undefined) | 1% (active)
COc1ccc(C(=O)Nc2nc3c(s2)Cc2cc(OC)ccc2-3)cc1 | 72%
CCn1c(SC)nnc1C1CCCN(C(=O)Cc2cccnc2)C1 (centres undefined) | 89%
CCN(C(=O)c1sc2cc(OC)ccc2c1Cl)c1ccccc1 | -9% (active)

Compound | survival
COc1ccc(C)cc1NC(=O)C(NS(=O)(=O)c1cccc2nsnc12)c1ccccc1 (centres undefined) | 64%
Cc1ccc(C(=O)NCC(c2ccco2)S(=O)(=O)c2ccccc2)cc1C (centres undefined) | 72%
CCN1CCN(C(C)C(=O)NC(c2ccccc2)c2ccccc2)CC1 (centres undefined) | 113%
COCCCNc1ncnc2c1cnn2-c1ccc(F)cc1 | 82%
COc1ccc(C)cc1NC(=O)CN1C(=O)CCc2cc(S(=O)(=O)N3CCOCC3)ccc21 | 128%
COC(=O)C1=C(c2ccccc2)c2ccccc2S(=O)(=O)N1CC(=O)Nc1cc(C)ccc1C | 77%
COc1ccc(N2CCN(C(CNC(=O)C(=O)NCCc3ccccc3)c3cccnc3)CC2)cc1 (centres undefined) | 84%
Cc1ccc(-n2nc(C(=O)N3CCCCC3C)c(=O)n(C)c2=O)cc1 (centres undefined) | 80%
COc1ccc(Cn2ccc3nc(C)c(C(=O)NCc4cccc(OC)c4)cc3c2=O)cc1 | 75%
CC(C(=O)Nc1ccc(OC(F)(F)F)cc1)N1Cc2ccccc2C1=O (centres undefined) | -3% (active)
Cc1ccc(C)c(Cn2c(C(C)NC(=O)c3ccccc3)nc3ccccc32)c1 (centres undefined) | 88%
CCOc1ccc(-n2c(=O)c3c(C)c(C)sc3n(Cc3ccc(C(C)(C)C)cc3)c2=O)cc1 | 19% (active)
CCN(C(=O)Cn1c(C(=O)OC)cc2sccc21)c1cccc(C)c1 | 73%
C#CCNc1nc(CC(C)C)nc2c1nnn2Cc1ccccc1 | 101%
CN(Cc1ccccc1)C(=O)C1CCC(CNS(=O)(=O)c2ccc3c(c2)CCCC(=O)N3)CC1 (centres undefined) | 131%
O=C(c1ccc(Cl)cc1)n1nc(-c2ccccc2)nc1NCc1ccco1 | 24% (active)
Cc1ccc(C)c2sc(N3CCN(C(=O)c4ccco4)CC3)nc12 | 159%
Cc1cc(C(=O)O)c2c(=O)n(C)c(=O)n(C)c2n1 | 81%
O=C1N(Cc2ccccc2)c2ccccc2C1(O)c1c[nH]c2ccccc12 (centres undefined) | 67%
